An excerpt weighted towards active compounds, which were near 2.3% of everything screened.
Pol eta inh: qHTS for Inhibitors of Polymerase Eta | DNA polymerase eta (Homo sapiens), Q9Y253 | recombinant Pol eta, fluorescent DNA replication assay | Potency, µM (series often up to 114 µM), for inactives: top-dose activity change, negative = inhibition, most hits filed as inhibitors | 1.2% of 390,000 active | AID 588591, 2011; further: on the % scale 0 is the no-effect control and ±100 the full control effect
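Pol eta (10 nM) was preincubated with compounds for 15 min at room temperature, after which fluorescent replication substrate (50 nM final) was added to start the reaction. Fluorescence was read kinetically at 0 and 10 min.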
POLB inh: qHTS Assay for Inhibitors of DNA Polymerase Beta. P06746. Pol beta primer extension/strand displacement, fluorescence kinetic. Potency, µM (top dose mostly 114 µM), for the others: top-dose activity change, negative = inhibition, usual class: inhibitors. 1.3% of 340,000 active; further: on the % scale 0 is the no-effect control and ±100 the full control effect
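Pol beta (10 nM) was preincubated with compound for 15 min at room temperature. The reaction was then started with 50 nM substrate and read immediately and after a further 10 min at room temperature.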
Pol kappa inh: qHTS for Inhibitors of Polymerase Kappa; purified Pol kappa, fluorescent DNA synthesis assay, 10 min; Potency, µM (series often up to 107 µM), for inactives: top-dose activity, negative = inhibition, hits mostly inhibitors; 0.53% of 400,000 active; AID 588579, 2011; further: on the % scale 0 is the no-effect control and ±100 the full control effect
Target sequence (Q9UBT6 whole entry, looked up): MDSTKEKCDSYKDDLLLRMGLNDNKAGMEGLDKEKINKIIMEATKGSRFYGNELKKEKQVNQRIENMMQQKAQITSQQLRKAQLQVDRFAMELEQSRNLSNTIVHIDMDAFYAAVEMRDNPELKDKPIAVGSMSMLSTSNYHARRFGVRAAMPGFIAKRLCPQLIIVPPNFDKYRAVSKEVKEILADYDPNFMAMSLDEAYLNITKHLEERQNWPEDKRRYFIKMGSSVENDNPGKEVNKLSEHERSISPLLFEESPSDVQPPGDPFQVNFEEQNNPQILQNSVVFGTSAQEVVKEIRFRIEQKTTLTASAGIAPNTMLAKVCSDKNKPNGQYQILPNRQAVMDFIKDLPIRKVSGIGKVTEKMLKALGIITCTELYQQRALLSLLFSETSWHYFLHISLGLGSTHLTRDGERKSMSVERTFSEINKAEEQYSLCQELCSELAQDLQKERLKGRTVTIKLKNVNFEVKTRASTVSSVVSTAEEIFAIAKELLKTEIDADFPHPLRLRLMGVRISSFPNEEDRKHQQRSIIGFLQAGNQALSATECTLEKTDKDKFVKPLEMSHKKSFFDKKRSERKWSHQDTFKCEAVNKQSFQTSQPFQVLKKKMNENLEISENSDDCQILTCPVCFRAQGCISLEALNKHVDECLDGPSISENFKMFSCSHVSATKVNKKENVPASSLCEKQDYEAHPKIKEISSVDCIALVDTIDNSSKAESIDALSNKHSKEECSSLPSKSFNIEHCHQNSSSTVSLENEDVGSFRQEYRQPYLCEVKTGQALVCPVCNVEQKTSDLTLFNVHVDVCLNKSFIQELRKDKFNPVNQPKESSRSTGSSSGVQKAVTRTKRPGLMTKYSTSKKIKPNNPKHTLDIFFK
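First, compounds were pin-transferred onto 10 nM Pol kappa. After 15 min at room temperature, substrate was added to 50 nM final. Fluorescence was then measured kinetically at 0 and 10 min.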
POLI inh: qHTS for Inhibitors of Polymerase Iota; 1% of 390,000 active; Potency, µM (series often up to 115 µM), without a hit: at the top dose activity, negative = inhibition, usual class: inhibitors; DNA polymerase iota (Homo sapiens), Q9UNA4; Pol iota fluorescent replication assay, 10 min; AID 588590, 2011
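Pol iota at 10 nM preincubated 15 min with compounds at room temperature; reaction started with fluorescent substrate, 50 nM final. Fluorescence read kinetically at 0 and 10 min; buffer-only wells as negative control.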
WRN inhibitor: qHTS for Inhibitors of WRN Helicase | Bifunctional 3'-5' exonuclease/ATP-dependent helicase WRN (Homo sapiens), Q14191 | WRN helicase unwinding, fluorescent forked duplex, kinetic | Potency, µM (top dose mostly 114 µM), inactives show top-dose activity change, negative = inhibition, usual class: inhibitors | 0.46% of 360,000 active | AID 651768, 2012; further: on the % scale 0 is the no-effect control and ±100 the full control effect; nearly all actives have a fitted effect of over 55% in size
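WRN at 20 nM final was preincubated with compound for 15 min at room temperature; reaction started with 100 nM forked duplex oligonucleotide carrying fluorophore and quencher plus 2 mM ATP (final). Unwinding followed kinetically by red fluorescence (ex 525/em 598 nm).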
Active calls of the source: *; ? = inconclusive; nt = no result given; [ ] = remark or other dose. The call rests on the fitted dose curve; in most records, active means well fitted curve in the direction sought with a large enough effect; inconclusive means small, poorly fitted or top-dose-only effect, or another doubt; inactive means no such curve, though single readings can be large; an effect the other way counts as inactive or inconclusive. Potency means the concentration at half of the fitted maximal effect.

SMILES	Pol eta inh	POLB inh	Pol kappa inh	POLI inh	WRN inhibitor
Cc1nnc(NC(=O)C2CC(=O)N(c3ccc4c(c3)OCCO4)C2)s1 (stereo unspecified)	1.4%	nt	-14.7%	?	-1.7%
CC(C)(C)n1ncc2c(=O)n(Cc3cccc(OC(F)F)c3)cnc21	nt	nt	-9.4%	-0.5%	nt
O=C(CSc1nc(NS(=O)(=O)c2ccccc2)cc(=O)[nH]1)Nc1ccc(F)cc1	?	25.1µM*	50.1µM*	17.8µM*	?
CCc1ccc(NC(=O)Nc2cn(C)c(=O)c3ccccc23)cc1	-4.9%	-18.3%	-19.9%[60.1 µM]	?	nt
Cc1cc(=O)n(CCCc2ccccc2)[nH]1	-13.4%	nt	12.4%	10µM*	1.6%
Cc1cc(Cl)ccc1OCC(=O)OC(C)C(=O)N(C)C (stereo unspecified)	?	?	-17.3%	50.1µM*	-18.9%
CCC(=O)Nc1ccc(C(=O)CSc2nnc(-c3ccccc3F)n2C2CC2)cc1	?	28.2µM*	-32.3%	?	-6.1%
CC(N)(COP(=O)(O)O)C(=O)O (stereo unspecified)	nt	nt	0.7%[19.4 µM]	nt	nt
CC(=O)c1cccc(NC(=O)CSc2ccc(-c3sc(C)nc3C)nn2)c1	-4.3%	79.4µM*	-10.3%	-21.4%	-9.4%
Clc1cccc(Cl)c1C1Nc2cccc3cccc(c23)N1	-4.3%	-59.0%	-39.3%	35.5µM*	-10.0%[57.1 µM]
CN(C)CCCN1C(=O)c2cccc3cccc(c23)C1=O	-5.2%	?	-21.2%	25.9%	-2.8%[11.6 µM]
CC(C)CCN1C(=O)c2ccc(C(=O)Nc3ccc(Br)cc3C(=O)O)cc2C1=O	31.6µM*	-2.5%	-34.5%	?	-7.6%[11.6 µM]
COc1cccc(Oc2cc(NN3CCCCC3)c([N+](=O)[O-])cc2[N+](=O)[O-])c1OC	-10.6%	56.2µM*	-19.7%	?	-3.3%
CCCCN1CC(c2nc3ccccc3n2CCCCOc2cccc(C)c2C)CC1=O (stereo unspecified)	-20.8%	-24.4%	-3.8%	29.7%	nt
COc1cc2c(C(=O)N(C)c3cc(Cl)ccc3OC)cn(CC(C)C)c(=O)c2cc1OC	-18.3%	47.3%	-13.5%	25.4%	nt
O=C(Nc1nnc(SCCC2OCCO2)s1)C1CC(=O)N(c2ccccc2)C1 (stereo unspecified)	?	?	-5.7%	?	-23.1%
OC1OC[C@H](O)[C@H](O)[C@H]1O (stereo partly specified)	nt	nt	14.2%[60.1 µM]	nt	nt
O=C1NN(c2ccc(F)c(Cl)c2)C(=O)/C1=C\c1cccc(OC(=O)c2cccs2)c1	20µM*	?	?	?	50.1µM*
C=CCn1c(O)c(CN2CCCCC2)c(C)c(C#N)c1=O	-19.6%	10.3%	-9.7%	28.2µM*	-3.5%
Cc1ccc(C(=O)c2cn(Cc3ccc(F)cc3)c3nc(C)ccc3c2=O)cc1	-9.4%	1.3%	-15.7%	79.4µM*	nt
Cc1oc(C(=O)O)cc1COc1ccc2c(C)cc(=O)oc2c1	22.4µM*	?	-24.9%	-14.3%	-10.1%
CC(C)C[C@H](NC(=O)[C@H](CCCCN)NC(=O)CNC(=O)[C@H](CC(C)C)NC(=O)[C@@H](N)C(C)C)C(=O)N[C@@H](CO)C(=O)N[C@@H](CCC(N)=O)C(=O)N[C@@H](CCC(=O)O)C(=O)N[C@@H](CC(C)C)C(=O)N[C@@H](Cc1cnc[nH]1)C(=O)N[C@@H](CCCCN)C(=O)N[C@@H](CC(C)C)C(=O)N[C@@H](CCC(N)=O)C(=O)N[C@H](C(=O)N[C@@H](Cc1ccc(O)cc1)C(=O)N1CCC[C@H]1C(=O)N[C@@H](CCCNC(=N)N)C(=O)N[C@H](C(=O)N[C@@H](CC(N)=O)C(=O)N[C@H](C(=O)NCC(=O)N[C@@H](CO)C(=O)NCC(=O)N[C@H](C(=O)N1CCC[C@H]1C(N)=O)[C@@H](C)O)[C@@H](C)O)[C@@H](C)O)[C@@H](C)O	nt	nt	22.0%[60.1 µM]	nt	nt
C/C=C1\C(OC2OC(CO)C(O)C(O)C2O)OC=C(C(=O)OC)C1CC(=O)OCC1C(C)C(OC(=O)CC2C(C(=O)OC)=COC(OC3OC(CO)C(O)C(O)C3O)/C2=C\C)CC1C(CO)CO (stereo unspecified)	?	25.1µM*	79.4µM*	79.4µM*	-7.1%
CS(=O)(=O)N(CC(=O)NCc1ccco1)c1ccc(OCc2ccccc2)cc1	-13.4%	15.8µM*	-13.5%	?	-8.6%
CCN(CC)c1ccc(C=C2C(=O)OC3(CCCC3)OC2=O)cc1	0.7%	-1.3%	-8.9%	-3.7%	50.1µM*
COCCNC(=O)c1c(NC(=O)Cc2coc3cc(C)ccc23)sc2c1CCCC2	-14.4%	1.5%	12.0%	5.7%	nt
COC(CNC(=O)c1ccc2c3c(onc13)-c1ccccc1C2=O)OC	?	0.0%	-31.8%	17.8µM*	50.1µM*
O=C(Cc1ccc(-n2cccc2)cc1)NCc1cccs1	?	44.7µM*	-18.5%	-29.3%	-12.7%
CC(C)[C@H](NC(=O)[C@@H]1CSSC[C@H](NC(=O)[C@H](CC(=O)O)NC(=O)[C@H](C)NC(=O)[C@@H](NC(=O)CNC(=O)[C@H](C)N)[C@@H](C)O)C(=O)N[C@@H](Cc2ccccc2)C(=O)N[C@@H](Cc2c[nH]c3ccccc23)C(=O)N[C@@H](CCCCN)C(=O)N[C@@H](Cc2ccc(O)cc2)C(=O)N1)C(=O)O	nt	nt	16.4%[60.1 µM]	nt	nt
Cc1ccc2oc(-c3ccc(C)c(NC(=O)COc4ccc(Cl)cc4C)c3)nc2c1	nt	nt	-0.9%	?	nt
